# GRIN3A LBD mod – modulates the human NR3A ligand-binding domain; AID 1259313; NR3A LBD differential scanning fluorimetry, Tm shift; 0% = protein alone, 100% = glycine-bound protein; Tm shift relative to glycine control, % at 25 µM; 340,000 compounds, 2.5% hits;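 active means melting temperature shift of at least 10% of the positive control shift, at one fixed dose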
# CSC inhib – blocks cancer stem cells; cancer stem cell-like cells viability, luminescence; inhibition, % at 7.5 µM; 300,000 compounds, 1.1% hits; in the data active means inhibition above about 75%; inconclusive means no clear call, values can overlap the other calls; tested in HMLE shEcad cells
# SKKanGAS inh – inhibitors of SKKanGAS S. pyogenes growth in kanamycin (SK-promoter or general growth effect); BacTiter-Glo, 6 h; inhibition, % at 7.5 µM; 300,000 compounds, 1.3% hits; AID 1662;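 active means mean replicate score, as percent of positive control median, at least 50; inconclusive means mean below 50 but one replicate at or above 50; inactive means mean and every replicate below 50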;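 further: strain carries kanamycin resistance gene driven by streptokinase promoter and grows in 40 µg/ml kanamycin; loss of luminescence reflects streptokinase promoter inhibition or plain growth inhibition; 0% = median of DMSO wells and 100% = positive control at its reference dose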
# Mdm2-MdmX inh – disrupts the human Mdm2-MdmX interaction | O15151+Q00987 | SaOS-2 split-luciferase Mdm2/MdmX complementation, luminescence | inhibition, % at 8 µM | 330,000 compounds, 3% hits | AID 485346;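 active means inhibition of at least 50% at 8 µM in the primary screen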
# MPTP block – inhibitors of mitochondrial permeability transition pore; isolated mouse mitochondria, Ca2+ swelling absorbance, 30 min; inhibition, % at 10 µM; 360,000 compounds, 1.4% hits;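 active means inhibition of 50% or more, scaled per plate between neutral and stimulator controls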;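 further: 0% = DMSO wells given calcium and 100% = 1 mM EGTA wells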
# Beta cell apopt – blocks beta cell apoptosis. INS-1E cytokine-induced death, ATP luminescence, 48 h; percent of positive-control rescue, neutral wells zero. protection from apoptosis, % (concentration not given with the values). 300,000 compounds, 0.8% hits. AID 435005;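 active means Every replicate reaches about 75%, or at least half do and their mean reaches it too, limit read from the data; inconclusive means At least half of replicates reach the limit but their mean does not; inactive means Under half of replicates reach the limit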;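 further: 0% = cytokine-treated negative control wells and 100% = positive control rescue; higher means more ATP so stronger rescue from cytokine killing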
# * hit, by the source's call; ? = inconclusive; nt = no result shown; ! = not confirmed by another sample. The list is not random: actives were taken first. Their share in the collection is about 6.9%.
SMILES,GRIN3A LBD mod,CSC inhib,SKKanGAS inh,Mdm2-MdmX inh,MPTP block,Beta cell apopt
CC(=O)c1ccc(NC(=S)Nc2cccc3ccccc23)cc1,-2.0,8.8,22.8,15.6,0.2,25.2
CN1CCN(S(=O)(=O)c2ccc(Cl)cc2)CC1,14.0*!,-4.3,8.6,14.5,-0.1,nt
O=[N+]([O-])c1ccc(N/N=C/c2cccc(O)c2)cc1,26.0*,46.7,1.3,-82.8,2.5,1.9
S=c1[nH]nc(-c2cc(-c3ccccc3)n[nH]2)n1/N=C/c1c(Cl)cccc1Cl,4.8,41.2,61.0*,3.6,15.8,-1.3
Cc1nn(-c2ccccc2)c(Cl)c1/C=N/NC(=O)c1ccc(NS(=O)(=O)c2cccs2)cc1,nt,8.9,71.6*,-5.9,nt,1.5
Cc1ccc(-c2c(C(=O)N/N=C/C3CC=CCC3)nnn2-c2nonc2N)cc1 (stereo not drawn),-2.7,-11.8,10.5,0.5,-1.4,-5.8
Cc1ccc(C(=O)CC(=O)COc2ccc(Cl)cc2)cc1,-2.9,5.4,63.7*,7.4,-0.7,-2.3
COCCCN1C(=O)C(CC(=O)NCCCCc2ccccc2)CC(C(=O)N(C(C)C)C(C)C)=C1C (stereo not drawn),nt,nt,nt,nt,-1.4,nt
COc1ccccc1N(C)S(=O)(=O)c1ccc(C(=O)Nc2cc(F)ccc2C)cc1,-4.6,1.4,nt,37.4,2.8,7.4
O=C(CSc1ncc(-c2ccc(F)cc2)[nH]1)Nc1cccc(O)c1,16.4*,3.2,-3.6,21.0,0.4,1.8
CC(C)CC(=O)Nc1ccc(C(=O)NNC(=S)NC(=O)C2CCCCC2)cc1,-9.9,0.1,93.4*,47.5,2.5,13.3
CN(C)C(=O)/C(C#N)=C\c1cc(Br)c(Sc2ccc(Cl)cc2)o1,-16.0,102.6*,nt,nt,-3.2,-2.0
CCC(C)(C)C1CCc2[nH]nc(C(=O)NC(C)C)c2C1 (stereo not drawn),-1.1,0.7,nt,24.3,-0.6,7.6
NNC(=O)c1ncoc1-c1ccc(Cl)cc1,0.8,-13.0,-4.1,5.6,0.7,0.2
N#Cc1ccccc1S(=O)(=O)N1CCN(c2cnccn2)CC1,0.9,8.4,-5.0,-7.6,-0.6,4.2
Cc1ccccc1N(C(=O)c1snc(C(N)=O)c1N)C(C(=O)NCc1ccccc1)c1ccc(O)cc1 (stereo not drawn),-18.8,4.4,0.6,-23.8,1.3,6.5
CCCCN1Cc2cc(C(=O)c3cc(OC)ccc3O)cnc2NC1=O,-1.7,4.3,1.7,30.6,2.2,-7.7
CC(C)OCC1CC(CC(=O)NC(=S)Nc2cccc([N+](=O)[O-])c2)C(=O)O1 (stereo not drawn),0.1,15.5,8.7,11.0,-1.1,-3.7
COc1ccc(C(C2C(=O)CC(C)(C)CC2=O)C2C(=O)CC(C)(C)CC2=O)cc1COCC(F)(F)F,12.6*,-4.9,1.9,-28.5,5.1,-4.6
CCOc1ccccc1N1CCN(S(=O)(=O)c2cc(C)ccc2OC)CC1,37.2*,-6.0,-6.4,24.6,0.0,-5.5
N#C/C(=C(/O)CSc1ccccn1)c1nc2ccccc2s1,-22.6,13.8,-0.5,-6.4,2.1,3.0
O=C(Cn1nc(-c2ccccc2)oc1=O)OCC(=O)c1ccccc1,1.1,-5.6,nt,15.4,0.1,-0.5
CCOc1ccc(N(CC(=O)Nc2cccnc2)S(=O)(=O)c2ccc(C)cc2)cc1,15.5*,-4.3,-6.2,20.0,1.5,nt
Cc1cc(C)c2c(-n3cccc3)c(C(=O)NNS(=O)(=O)c3ccc(Br)cc3)sc2n1,-15.5,7.0,59.4*,8.1,16.5,-2.3
Cc1[nH]c2ccccc2c1C(=O)COC(=O)C1CC(O)CN1S(=O)(=O)c1ccc(Cl)cc1 (stereo not drawn),-12.2,nt,nt,24.5,0.9,nt
SMILES,GRIN3A LBD mod,CSC inhib,SKKanGAS inh,Mdm2-MdmX inh,MPTP block,Beta cell apopt
Cc1c(C(=O)Nc2nccs2)sc2nc(-c3cccs3)cc(C(F)(F)F)c12,27.6*,25.0,95.2*,42.4,13.9,34.8
CN(CCOc1ccccc1)C(=O)C1CCC(=O)N(CCN2CCOCC2)C1 (stereo not drawn),0.8,-6.3,-3.4,-4.5,-0.6,-2.0
COc1cc2c(cc1OC)CN(C(=O)C1CCN(S(=O)(=O)c3ccccc3F)CC1)CC2,-1.6,9.2,0.5,11.3,2.5,-3.0
CCO[C@@H]1OC(C(=O)N2CCOCC2)=C[C@H](c2cn(C(C)=O)c3ccccc23)[C@H]1CCCO,-2.5,-7.7,5.2,2.2,-3.5,-3.2
O=c1c2ccccc2nc2n1CCc1c-2[nH]c2ccccc12,-1.1,77.7*,nt,-83.9,0.4,1.0
Cc1cc(C(=O)NNC(=O)Nc2ccc(Cl)cc2)no1,2.0,1.3,-1.0,1.3,1.2,2.6
Cc1ccc(OCC(=O)NNC(=O)c2cc(S(=O)(=O)N(C)C)ccc2N2CCCC2)cc1,nt,nt,nt,nt,2.0,nt
C/C(=N\NC1=NCCN1)c1ccc(N)c([N+](=O)[O-])c1,-0.5,-2.5,1.3,-2.0,-1.5,-0.8
O=C(COC(=O)c1ccc2[nH]c3c(c2c1)CCCC3)Nc1ccccc1,21.6*,49.8,0.8,15.9,14.0,-3.5
C/C(=N\Nc1nc2ccccc2s1)c1ccc(Br)s1,22.6*,83.6*,91.6*,10.0,10.6,90.4*
CCCc1nc2ccccc2c(C(=O)OCC(=O)Nc2ccc(S(=O)(=O)N3CCOCC3)cc2)c1CC,17.8*,90.7*,?,37.5,33.0,8.4
CC(C)(C)c1nc(SCC(=O)c2ccccc2)c2ccccc2n1,2.9,18.6,62.0*,-2.8,0.1,4.9
O=C(Nc1ccc(O)cc1)c1cccc(Oc2ccc([N+](=O)[O-])cc2)c1,31.7*,nt,11.1,4.8,0.4,1.1
CC(C)(C)C(=O)/C=C/c1ccc(Oc2ccccc2)cc1,10.3*,11.2,6.1,nt,1.4,7.3
CCOC(=O)c1ccc(N2C(=O)c3n[nH]c(-c4ccco4)c3C2c2ccc([N+](=O)[O-])cc2)cc1 (stereo not drawn),26.7*,41.8,31.6,42.9,-0.2,18.5
COC(=O)[C@]1(C)N[C@H](CN(C)C(=O)Nc2ccccc2)[C@@H]2C(=O)N(C)C(=O)[C@@H]21,12.7*,nt,nt,-17.1,-1.2,-6.0
CC(C)c1nc(-c2ccccc2)c(-c2ccccc2)[nH]1,-0.8,-2.9,-2.5,7.1,-2.5,87.7*
CCN(CC)CCCNc1nc2ccccc2c2nc(-c3ccncc3)nn12,nt,-1.7,4.2,32.5,-1.4,18.5
O=C(Nc1ccc(-c2nc3ccccc3[nH]2)cc1)c1ccc(N2C(=O)CCC2=O)cc1,24.2*,3.5,22.0,-21.3,0.4,-4.7
O=C(NCc1cccc2[nH]ccc12)C1CCC(=O)N(CCc2ccc(Cl)cc2)C1 (stereo not drawn),11.1*,-0.8,1.0,-26.1,-0.9,2.1
Cc1cc2c(cc1C)CSC(c1ccccc1O)SC2,11.6*,9.6,23.4,12.3,5.5,8.9
CSc1ccccc1NC(=O)C1=CC(c2ccc(C)cc2)=NS(=O)(=O)N1C,0.5,4.2,6.0,6.0,-2.2,3.3
O=C(O)CSc1nnc(-c2ccc3c(c2)OCO3)o1,-1.0,7.4,1.7,18.1,-0.4,-5.2
CN1C[C@@H]2C(c3ccc(Cl)nc3)C3(c4ccc(C#N)cc4)CC2(C3)[C@H]1c1ccccc1 (stereo partly drawn),1.3,1.1,1.1,7.7,1.3,34.0
O=C(NCC1CC1)c1ccc(Nc2nc3ccc(Br)cc3[nH]2)cc1,27.9*,30.9,6.6,9.4,28.8,-4.3
COc1ccc(Cc2c(-c3ccccc3)nc3c(C)cc(Br)cn23)c(C)c1,nt,nt,nt,nt,0.5,nt
O=C(Nc1ccc(F)cc1)c1ccccc1,15.7*,5.5,-5.2,1.3,0.0,1.1
